Assay [1] concerns the target Cytochrome P450 1A2 (Homo sapiens) (UniProt P05177). As to the kind of experiment: p450-cyp1a2 (AID 410; calls by dose curve;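 also: -100% = full effect of reference inhibitor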). In short, it runs like this: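 Luminescent readout of luciferin formed from Luciferin-ME by human CYP1A2; data normalized against complete inhibition by 57 uM furafylline. Enzyme 20nM, substrate 100uM at Km, 100mM KPO4 buffer, 60 min reaction at room temperature.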

The target of assay [2] is 3',5'-cyclic-AMP phosphodiesterase 4B (Homo sapiens) (UniProt Q07343). Briefly: qHTS Assay for Inhibitors of PDE-IV (AID 607; active = well fitted activation curve with a large enough effect in the main read-out, with a control signal flat, not every such curve was filed as active; also: % of control where 0% means no effect). In short, it runs like this:
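The readout is membrane depolarisation from a cAMP-sensing CNG channel, detected with a potential dye at ex 535/em 590. Cells were HEK293-derived (endogenous PDE-IV) at 1000 cells/well, titrated up to 22.9 uM final.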

In assay [3] the target is Guanine nucleotide-binding protein G(i) subunit alpha-1 (Homo sapiens) (UniProt P63096). Briefly: qHTS Assay for Inhibitors of RGS12 GoLoco Motif Activity (Green Fluorophore) (AID 879).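 Also: 0% = labeled peptide with Gαi1 and full inhibition = labeled peptide alone without protein; negative values mean loss of peptide binding seen as reduced polarization.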 In short, it runs like this:
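Fluorescence polarization assay: 50 nM Gαi1 with 10 nM FITC-labeled RGS12 GoLoco peptide in 10 mM Tris pH 7.5, 150 mM NaCl, 0.1 mM GDP, 0.05% NP40, 10 min at room temperature with compound.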

Assay [4] in a line: qHTS for differential inhibitors of proliferation of Plasmodium falciparum line 7G8 (AID 1815).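 Also: potency is read from the fitted curve at half-maximal effect; parasite growth measured after three days of incubation.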
Assay [5] in a line: qHTS for differential inhibitors of proliferation of Plasmodium falciparum line HB3 (AID 1886).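 Also: parasites grown with compound for 72 h before SYBR Green readout; plate controls were vehicle for no effect and reference inhibitor for full effect.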 The note with it: Potency: Plasmodium falciparum HB3 proliferation inhibition.
Assay [6] has as its target Transient receptor potential cation channel subfamily V member 1 (Homo sapiens) (UniProt Q8NER1). Briefly: HTS Assay for Compounds that Act as Enhancers of the Vanilloid Receptor 1 (AID 488979). Also: 0% is about no effect. In short, it runs like this:
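Calcium influx kinetics via Fluo-8 (480/520 nm) in TRPV1-expressing cells, 2000/well cultured overnight at 35.5C. Compound-alone read 3 min (agonist phase), followed by EC20 capsaicin challenge for 2 min (enhancer phase).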

Assay [7] addresses Thyrotropin receptor (Homo sapiens) (UniProt P16473). As to the kind of experiment: qHTS Assay for Antagonists of the Thyroid Stimulating Hormone Receptor (AID 488980). Also: 0% is about no effect. In short, it runs like this: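 Cells expressing human TSHR (HEK293) are dispensed in HBSS/HEPES containing 70 uM RO 20-1724, compound is added, then TSH at EC80 (4 nM final). Antibody in lysis buffer follows, 30 minutes at room temperature before HTRF detection.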

The target in assay [8] is Thyrotropin-releasing hormone receptor (Homo sapiens) (UniProt P34981). Briefly: qHTS for Small Molecule Agonists and Allosteric Enhancers of Human TRH Receptor: Validation Screen for Agonists (AID 493127;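 active = calcium activation more than 3 SD above the typical response in the agonist read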;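 also: intracellular calcium rise by fluo-8 fluorescence before TRH EC20 addition; 0% is about no effect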). The note with it: TRH receptor agonist cell assay; at 2 µM; stronger effect = higher value. A digest of the protocol: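 Cells 2000/well, 10% FCS, 18 h 33.5C/5% CO2 → fluo-8 Ca dye, RT 30 min–1.5 h → FDSS baseline 10 × 1 s → compound added → 230 cycles (1 s/cycle) agonist mode. TRH controls.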

Assay [9] has as its target Androgen receptor (Homo sapiens) (UniProt P10275). As to the kind of experiment: qHTS assay for small molecule agonists of androgen receptor signaling (AID 588515; active = well fitted curve in the direction sought with a large enough effect in the signal ratio, with a control signal flat; the % refers to the signal ratio; also: % is scaled to controls: 0 for no effect and ±100 for the full control effect). As to conditions: AR-UAS-bla HEK293, beta-lactamase ratio, agonist 16 h; stronger effect = higher value. A digest of the protocol:
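EC50 and efficacy came from Hill fits of titrations (up to 92 uM) normalized to 30 nM R1881 as 100% and DMSO as 0%. Compound exposure was 16 h at 37 C on AR-UAS-bla HEK293 cells, with a 405/460/530 nm CCF4 fluorescence read.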

For assay [10], the target named is Thyroid hormone receptor beta (Homo sapiens) (UniProt P10828). Briefly: qHTS assay for small molecule agonists of thyroid hormone receptor beta signaling (AID 588545; calls by dose curve). A digest of the protocol: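 Cells (2500/well) were seeded, incubated 4 hrs at 37 C, dosed with a compound series, incubated 18 hrs, loaded with CCF4 dye for 2 hrs at RT, then read for fluorescence. Data were scaled between DMSO (0%) and 10 nM T3 (100%).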

Assay [11] can be described thus: qHTS assay for small molecule activators of the nuclear factor-kappa B (NF-kB) signaling pathway (AID 651749; active = well fitted activation curve with a large enough effect in the signal ratio; the % refers to the signal ratio; also: % of control where 0% means no effect). As to conditions: NF-kB-bla ME-180 cells, beta-lactamase FRET ratio, 16 h; stronger effect = higher value. A digest of the protocol:
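Readout: beta-lactamase reporter driven by an NF-kB response element, detected fluorescently as loss of FRET. Cells were the ME-180 line, treated 16 hr at 37C with pin-transferred compound.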

Assay [12] can be described thus: qHTS assay for environmental chemicals that activate the Aryl hydrocarbon Receptor (AhR) signaling pathway (AID 651777). Also: % of control where 0% means no effect; nearly all actives have a fitted effect of over 15% in size. The note with it: 1A2-DRE human hepatoma cells, luciferase, 24 h; activation: stronger effect = higher value. A digest of the protocol: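 Reporter gene assay: hepatoma cells with DRE/CYP1A2-luciferase, 24 hr compound incubation at 37 C, 5% CO2, luminescence after One-Glo (30 min, RT).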

Assay [13] in a line: qHTS assay for small molecule agonists of the antioxidant response element (ARE) signaling pathway measured by Nrf2-dependant transcriptional activity (AID 720636; active = well fitted curve in the direction sought with a large enough effect in the repeat runs; an effect the other way counts as inactive or inconclusive;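 also: HepG2 cells with an ARE-driven luciferase reporter; % of control where 0% means no effect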). A digest of the protocol:
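Nrf2-dependent transcription is measured in ARE-luc HepG2 cells: compound is applied for 16 hr at 37 C after a 6 hr attachment period, and luciferase activity is quantified by luminescence using ONE-Glo.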

The nature of assay [14]: qHTS assay for small molecule agonists of the antioxidant response element (ARE) signaling pathway measured by Nrf2-dependant transcriptional activity - cell viability counter screen (AID 720653; active = well fitted curve in the direction sought with a large enough effect in the repeat runs; an effect the other way counts as inactive or inconclusive; also: % is scaled to controls: 0 for no effect and ±100 for the full control effect). The note with it: ARE-bla HepG2 viability, CellTiter-Glo ATP luminescence, 16 h; stronger effect = lower value. In short, it runs like this:
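Cytotoxicity counter screen: intracellular ATP quantified by CellTiter-Glo luminescence in the same ARE-bla HepG2 plates, after 16 h compound exposure and a 2 h beta-lactamase substrate step.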

Assay [15] can be described thus: qHTS assay for cell viability of HEK293 cells (AID 743288). Also: % is scaled to controls: 0 for no effect and ±100 for the full control effect; nearly all actives have a fitted effect of over 50% in size. The note with it: ATP luminescence (CellTiter-Glo), 18 h, stronger effect = lower value. In short, it runs like this:
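The Tox21 protocol used parental HEK293 cells treated for 18 h at 37 C with compounds delivered by pintool; ATP-coupled luminescence after 30 min at room temperature gave viability.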

Assay [16] is described as follows: qHTS assay for cell viability of the p53RE-bla HCT-116 cell line (AID 743292). Also: potency is read from the fitted curve at half-maximal effect; nearly all actives have a fitted effect of over 55% in size. In short, it runs like this:
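ATP-based luminescence, 16 h compound exposure at 37 C, p53RE-bla HCT-116 cells at 4,000/well.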

The nature of assay [17]: Primary qHTS for small molecule stabilizers of the endoplasmic reticulum resident proteome: Secreted ER Calcium Modulated Protein (SERCaMP) assay (AID 1508630). Also: % is scaled to controls: 0 for no effect and ±100 for the full control effect. A digest of the protocol:
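GLuc-SERCaMP-expressing SH-SY5Y cells, pretreated 16 h with compound, are challenged with thapsigargin to empty ER calcium stores; after 4 h, coelenterazine is added directly to the medium and luminescence is imaged.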

Assay [18] concerns the target Nuclear receptor subfamily 1 group I member 2 (Rattus norvegicus) (UniProt Q9R1A7). As to the kind of experiment: qHTS assay for small molecule activators of the rat pregnane X receptor (rPXR) signaling pathway (AID 651751; call rule not given here; also: 0% is about no effect). The note with it: rPXR reporter cells, luciferase (One-Glo), 24 h.
In assay [19] the test system is ICS. As to the kind of experiment: qHTS profiling for inhibitors of Plasmodium falciparum proliferation (AID 504749). Also: nearly all actives have a fitted effect of over 60% in size. Also: potency is read from the fitted curve at half-maximal effect. The note with it: P. falciparum in erythrocytes, SYBR Green DNA, 72 h; series mostly up to 28.7 µM. In short, it runs like this: (§1)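 Infected RBCs, 0.3% parasitemia/2.5% Hct final; cpd 72 h, 37 C, 5% CO2; lysis buffer with saponin/triton/SYBR Green I, o/n RT dark; FI 485/535; norm. to artemisinin (0.29 uM) and DMSO.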

The test system of assay [20] is CP266. The assay is described as above. The note with it: P. falciparum in erythrocytes, SYBR Green DNA, 72 h; series mostly up to 28.7 µM. In short, it runs like this:
as §1

A number with no mark means an inactive call. Inconclusive results are not listed. Calls of active or inactive are those of the source. Unless noted, calls follow the shape of the dose curve; as a rule, active = well fitted curve in the direction sought with a large enough effect; inconclusive = small, poorly fitted or top-dose-only effect, or another doubt; inactive = no such curve, though single readings can be large; an effect the other way counts as inactive or inconclusive.

Sequence of Thyrotropin-releasing hormone receptor (Homo sapiens) (P34981 whole entry, looked up): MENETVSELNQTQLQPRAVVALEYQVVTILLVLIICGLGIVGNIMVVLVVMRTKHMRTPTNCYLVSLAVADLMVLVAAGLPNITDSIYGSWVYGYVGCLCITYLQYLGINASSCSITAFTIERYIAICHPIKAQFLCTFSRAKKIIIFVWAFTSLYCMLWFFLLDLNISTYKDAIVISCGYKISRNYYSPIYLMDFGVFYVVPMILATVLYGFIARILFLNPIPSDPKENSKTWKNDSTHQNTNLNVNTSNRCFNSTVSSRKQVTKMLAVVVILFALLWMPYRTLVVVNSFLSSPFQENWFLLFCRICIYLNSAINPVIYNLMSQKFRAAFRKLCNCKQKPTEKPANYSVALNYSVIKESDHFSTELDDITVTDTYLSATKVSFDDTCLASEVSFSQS
Sequence of Androgen receptor (Homo sapiens) (P10275 whole entry, looked up): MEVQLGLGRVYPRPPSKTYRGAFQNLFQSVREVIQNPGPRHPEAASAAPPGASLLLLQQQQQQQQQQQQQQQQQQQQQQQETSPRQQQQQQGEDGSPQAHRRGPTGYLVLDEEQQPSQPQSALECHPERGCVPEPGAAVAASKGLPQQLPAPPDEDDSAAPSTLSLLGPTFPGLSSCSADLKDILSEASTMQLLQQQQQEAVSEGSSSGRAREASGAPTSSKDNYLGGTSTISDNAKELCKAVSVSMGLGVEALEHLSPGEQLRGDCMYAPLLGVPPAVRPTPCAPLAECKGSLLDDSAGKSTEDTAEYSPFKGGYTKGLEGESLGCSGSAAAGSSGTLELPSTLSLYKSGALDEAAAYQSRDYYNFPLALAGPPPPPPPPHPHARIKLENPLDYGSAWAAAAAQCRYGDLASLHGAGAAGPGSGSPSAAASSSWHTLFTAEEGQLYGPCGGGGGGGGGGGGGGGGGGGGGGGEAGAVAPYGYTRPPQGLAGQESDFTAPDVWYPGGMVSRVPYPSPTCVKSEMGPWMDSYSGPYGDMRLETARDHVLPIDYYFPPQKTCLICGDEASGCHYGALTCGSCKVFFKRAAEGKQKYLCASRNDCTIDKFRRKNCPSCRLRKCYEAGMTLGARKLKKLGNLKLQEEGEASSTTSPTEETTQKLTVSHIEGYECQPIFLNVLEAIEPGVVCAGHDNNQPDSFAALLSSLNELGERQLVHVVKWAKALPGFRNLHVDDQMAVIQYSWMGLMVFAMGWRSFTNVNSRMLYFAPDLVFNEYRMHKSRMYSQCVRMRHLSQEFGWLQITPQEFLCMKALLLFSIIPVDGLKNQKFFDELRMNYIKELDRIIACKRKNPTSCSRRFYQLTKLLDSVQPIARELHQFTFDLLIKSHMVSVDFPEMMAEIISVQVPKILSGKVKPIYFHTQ
Sequence of 3',5'-cyclic-AMP phosphodiesterase 4B (Homo sapiens) (Q07343 whole entry, looked up): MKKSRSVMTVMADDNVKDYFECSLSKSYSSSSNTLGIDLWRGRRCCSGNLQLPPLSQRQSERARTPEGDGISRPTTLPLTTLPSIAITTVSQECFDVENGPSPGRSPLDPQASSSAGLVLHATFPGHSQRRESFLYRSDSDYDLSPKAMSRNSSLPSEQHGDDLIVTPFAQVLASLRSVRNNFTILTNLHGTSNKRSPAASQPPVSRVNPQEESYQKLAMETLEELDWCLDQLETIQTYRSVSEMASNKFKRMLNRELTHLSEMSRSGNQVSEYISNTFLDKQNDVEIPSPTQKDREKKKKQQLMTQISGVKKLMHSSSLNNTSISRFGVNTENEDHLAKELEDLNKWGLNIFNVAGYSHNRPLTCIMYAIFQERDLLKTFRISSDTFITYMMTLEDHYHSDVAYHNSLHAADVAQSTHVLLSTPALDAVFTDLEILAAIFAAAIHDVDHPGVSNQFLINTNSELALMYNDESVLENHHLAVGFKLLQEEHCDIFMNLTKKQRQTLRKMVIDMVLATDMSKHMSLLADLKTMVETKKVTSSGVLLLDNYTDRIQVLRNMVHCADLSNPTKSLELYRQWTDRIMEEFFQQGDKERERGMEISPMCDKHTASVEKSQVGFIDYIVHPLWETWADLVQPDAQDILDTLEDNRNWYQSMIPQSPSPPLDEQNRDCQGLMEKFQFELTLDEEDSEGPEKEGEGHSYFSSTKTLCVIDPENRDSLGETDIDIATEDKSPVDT
Sequence of Transient receptor potential cation channel subfamily V member 1 (Homo sapiens) (Q8NER1 whole entry, looked up): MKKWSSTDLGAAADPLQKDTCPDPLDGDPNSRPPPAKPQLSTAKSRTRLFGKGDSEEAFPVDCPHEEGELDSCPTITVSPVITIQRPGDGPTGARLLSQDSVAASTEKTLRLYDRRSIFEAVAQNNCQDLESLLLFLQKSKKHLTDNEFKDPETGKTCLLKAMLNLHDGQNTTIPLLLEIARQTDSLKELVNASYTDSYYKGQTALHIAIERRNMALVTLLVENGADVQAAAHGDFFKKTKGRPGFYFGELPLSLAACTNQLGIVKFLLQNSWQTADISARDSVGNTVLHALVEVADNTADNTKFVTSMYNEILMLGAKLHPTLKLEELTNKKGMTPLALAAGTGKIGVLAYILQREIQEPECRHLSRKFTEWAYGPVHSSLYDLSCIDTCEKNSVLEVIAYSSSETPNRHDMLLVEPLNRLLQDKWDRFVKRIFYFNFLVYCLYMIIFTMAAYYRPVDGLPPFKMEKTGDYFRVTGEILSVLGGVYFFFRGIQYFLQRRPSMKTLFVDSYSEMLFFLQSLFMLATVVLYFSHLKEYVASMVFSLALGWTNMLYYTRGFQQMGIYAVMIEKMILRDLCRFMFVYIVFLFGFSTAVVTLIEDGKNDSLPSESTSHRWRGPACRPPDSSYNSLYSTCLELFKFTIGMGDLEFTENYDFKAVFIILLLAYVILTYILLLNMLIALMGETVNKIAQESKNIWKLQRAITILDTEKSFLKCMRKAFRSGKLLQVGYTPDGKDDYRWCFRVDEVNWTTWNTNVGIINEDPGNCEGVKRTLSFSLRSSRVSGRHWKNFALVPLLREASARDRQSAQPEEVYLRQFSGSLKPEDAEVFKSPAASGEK
Sequence of Thyroid hormone receptor beta (Homo sapiens) (P10828 whole entry, looked up): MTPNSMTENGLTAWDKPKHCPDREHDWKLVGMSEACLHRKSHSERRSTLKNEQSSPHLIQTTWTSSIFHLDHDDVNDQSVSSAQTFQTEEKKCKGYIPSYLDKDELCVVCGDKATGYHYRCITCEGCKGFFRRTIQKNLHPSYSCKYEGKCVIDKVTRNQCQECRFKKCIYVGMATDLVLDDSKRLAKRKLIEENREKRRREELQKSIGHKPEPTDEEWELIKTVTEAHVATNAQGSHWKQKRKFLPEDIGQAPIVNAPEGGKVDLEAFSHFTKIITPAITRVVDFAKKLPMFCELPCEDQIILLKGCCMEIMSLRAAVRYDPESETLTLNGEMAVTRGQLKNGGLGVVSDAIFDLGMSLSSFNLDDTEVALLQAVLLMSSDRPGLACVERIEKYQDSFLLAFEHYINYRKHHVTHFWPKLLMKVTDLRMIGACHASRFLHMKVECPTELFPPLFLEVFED
Sequence of Thyrotropin receptor (Homo sapiens) (P16473 whole entry, looked up): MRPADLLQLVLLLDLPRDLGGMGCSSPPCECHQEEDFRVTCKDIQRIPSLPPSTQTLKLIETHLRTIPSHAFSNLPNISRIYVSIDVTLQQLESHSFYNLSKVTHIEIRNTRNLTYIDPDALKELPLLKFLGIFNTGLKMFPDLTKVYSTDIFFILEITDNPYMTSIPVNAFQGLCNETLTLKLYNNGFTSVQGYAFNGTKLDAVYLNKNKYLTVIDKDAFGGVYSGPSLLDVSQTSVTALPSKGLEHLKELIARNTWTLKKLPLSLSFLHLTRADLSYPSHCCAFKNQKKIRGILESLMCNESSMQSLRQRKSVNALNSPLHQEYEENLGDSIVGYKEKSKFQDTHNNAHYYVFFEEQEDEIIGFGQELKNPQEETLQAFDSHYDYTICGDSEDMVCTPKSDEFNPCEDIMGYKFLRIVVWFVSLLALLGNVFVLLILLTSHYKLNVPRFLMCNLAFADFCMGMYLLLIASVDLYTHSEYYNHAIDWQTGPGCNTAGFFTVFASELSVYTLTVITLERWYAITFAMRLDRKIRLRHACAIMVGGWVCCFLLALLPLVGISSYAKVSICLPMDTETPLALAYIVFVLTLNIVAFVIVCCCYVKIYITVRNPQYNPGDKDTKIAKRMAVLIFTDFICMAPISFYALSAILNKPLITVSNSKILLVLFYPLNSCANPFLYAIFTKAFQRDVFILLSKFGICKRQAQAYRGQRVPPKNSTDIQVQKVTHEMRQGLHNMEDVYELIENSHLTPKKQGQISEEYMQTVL
Sequence of Guanine nucleotide-binding protein G(i) subunit alpha-1 (Homo sapiens) (P63096 whole entry, looked up): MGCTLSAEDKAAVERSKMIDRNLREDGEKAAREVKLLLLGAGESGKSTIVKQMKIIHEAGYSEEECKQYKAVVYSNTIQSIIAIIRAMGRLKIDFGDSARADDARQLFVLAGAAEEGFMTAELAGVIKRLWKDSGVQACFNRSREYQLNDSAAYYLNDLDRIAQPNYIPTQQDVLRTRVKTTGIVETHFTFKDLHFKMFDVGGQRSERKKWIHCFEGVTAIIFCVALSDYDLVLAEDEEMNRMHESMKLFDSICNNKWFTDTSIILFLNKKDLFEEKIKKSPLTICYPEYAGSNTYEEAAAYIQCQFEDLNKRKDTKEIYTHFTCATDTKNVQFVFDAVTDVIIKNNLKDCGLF
Sequence of Cytochrome P450 1A2 (Homo sapiens) (P05177 whole entry, looked up): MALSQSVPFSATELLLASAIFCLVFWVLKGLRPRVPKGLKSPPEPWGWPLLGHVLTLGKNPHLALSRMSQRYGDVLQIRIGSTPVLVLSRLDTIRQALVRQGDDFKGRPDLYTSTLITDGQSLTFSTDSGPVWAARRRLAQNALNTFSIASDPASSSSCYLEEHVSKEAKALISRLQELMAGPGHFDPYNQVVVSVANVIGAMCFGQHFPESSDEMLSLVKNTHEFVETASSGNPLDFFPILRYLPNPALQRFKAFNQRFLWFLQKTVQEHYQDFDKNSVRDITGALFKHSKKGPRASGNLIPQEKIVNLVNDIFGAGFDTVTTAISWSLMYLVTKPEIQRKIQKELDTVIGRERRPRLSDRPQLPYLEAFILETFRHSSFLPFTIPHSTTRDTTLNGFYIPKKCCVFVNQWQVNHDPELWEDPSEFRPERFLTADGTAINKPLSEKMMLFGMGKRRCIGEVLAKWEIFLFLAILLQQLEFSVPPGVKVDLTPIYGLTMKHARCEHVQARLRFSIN

As for `CN(CCOc1ccc(C[C@H](Nc2ccccc2C(=O)c2ccccc2)C(=O)O)cc1)c1ccccn1`, the Potency result in assay [1], in assay [2], in assay [5] and in assay [17] was “inactive” throughout. For the same compound, the compound was classed as inactive in [3], in assay [6], in assay [7], in [10] and in assay [13]. In addition, the Potency in [4] was 8.91 µM (active); in [16], 50.1 µM (active). In addition, the activation was 2.06% in [8], -13.2% in assay [9], 1.83% in [11] and 3.94% in assay [12]. Further, the results for the max response in [14], in assay [15] and in assay [18] were 2.06%, -5.97% and 1.12%, respectively.

On to `C[C@@]12C(=O)OC(=O)[C@]1(C)[C@H]1CC[C@@H]2O1`, for which the Potency in assay [19] was 3.98 µM (active).

Turning to `C=C1CCC2[C@](C)(CO)C(O)CC[C@]2(C)C1C/C=C1/C(=O)OCC1O` (some centres not stated), the Potency entry in assay [20] was “inactive”.

Consider `CC(/C=C1\SC(=S)N(CC(=O)O)C1=O)=C\c1ccccc1`, for which the Potency result in assay [20] and in assay [19] was “inactive” in each case.

The record behind these values is PubChem BioAssay (NCATS).
